Screening results (PubChem)
PABP1 MLLE inh: inhibitors of PABP1 MLLE–PAM2 peptide binding, primary screen, biochemical, fluorescence polarization, FITC-PAM2, GST-MLLE | inhibition, % at 20 µM | actives 0.36% (n = 360,000) | AID 588489, 2011; in the data active means inhibition above about 35%, passing the limit was not always enough;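 further: plate controls were DMSO wells with GST-MLLE for no effect and wells lacking GST-MLLE protein for full effect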
Target sequence (P11940 whole entry, looked up): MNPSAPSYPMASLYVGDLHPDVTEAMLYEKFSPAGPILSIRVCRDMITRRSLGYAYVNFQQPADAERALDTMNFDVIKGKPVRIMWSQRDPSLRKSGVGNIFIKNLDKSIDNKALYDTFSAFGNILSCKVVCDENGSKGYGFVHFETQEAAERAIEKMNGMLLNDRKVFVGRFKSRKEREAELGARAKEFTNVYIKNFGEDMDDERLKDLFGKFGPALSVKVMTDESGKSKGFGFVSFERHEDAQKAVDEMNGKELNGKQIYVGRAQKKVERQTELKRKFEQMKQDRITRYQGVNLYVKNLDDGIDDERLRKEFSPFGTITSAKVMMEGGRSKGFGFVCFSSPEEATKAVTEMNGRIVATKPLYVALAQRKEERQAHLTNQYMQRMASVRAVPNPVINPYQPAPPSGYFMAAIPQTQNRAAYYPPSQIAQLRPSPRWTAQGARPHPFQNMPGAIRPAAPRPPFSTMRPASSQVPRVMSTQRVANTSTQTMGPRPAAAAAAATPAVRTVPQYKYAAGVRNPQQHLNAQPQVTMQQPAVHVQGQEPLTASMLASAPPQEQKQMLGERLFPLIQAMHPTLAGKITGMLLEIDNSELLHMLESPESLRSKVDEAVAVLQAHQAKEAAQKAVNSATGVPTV
PABP FP inh: PABP poly(A) RNA binding inhibitors, primary screen, biochemical, fluorescence polarization, uHTS; inhibition, % at 35 µM; actives 1% (n = 290,000);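 further: calls also rest on retests at 20 µM and on dose response follow-up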
eIF4H inh: human eIF4H binding inhibitors, primary screen, translation initiation inhibitor project, biochemical, uHTS, fluorescence polarization; Eukaryotic translation initiation factor 4H (Homo sapiens), Q15056; eIF4H fluorescence polarization binding assay; inhibition, % at 35 µM; actives 0.94% (n = 290,000);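 further: calls also rest on retests at 20 µM and on dose response follow-up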
eIF4E-4G inh: eIF4E–eIF4G protein interaction inhibitors, primary screen, biochemical, uHTS, TR-FRET, eIF4GI fragment; AID 782, 2007; TR-FRET eIF4E-eIF4GI(517-606) binding, 2 h; actives 0.37% (n = 220,000); inhibition, % at 21.7 µM;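 active means inhibition above about 30%, limit read from the data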;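 further: 0% = full FRET control wells and 100% = background wells lacking eIF4GI fragment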
PERK inh: block of dimerizer-induced PERK translation repression, primary screen, PERK inhibitor project, CHO PERK-DD cells, SEAP luminescence, HTS; inhibition, % at 5.6 µM; Eukaryotic translation initiation factor 2-alpha kinase 3 (Homo sapiens), Q9NZJ5; actives 0.17% (n = 220,000); AID 1416, 2008; CHO PERK-DD fusion, SEAP luminescence translation reporter;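 active means inhibition above the mean inhibition of all tested compounds plus 3 SD, set separately per screening campaign, cut at about 2.9% in these data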;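 further: PERK kinase domain activated by AP20187 dimerizer at 100 nM; 0% = DMSO with dimerizer and 100% = rapamycin at 8.4 µM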
* marks the source's active call; other numbers are inactive results; u = inconclusive; x = not tested or not shown; + = active, no number; [ ] = dose if it differs, or a comment. Only some compounds are listed: those with a hit (about 1.6% of all), similar ones and a draw of the others. Unless noted, how the calls were made is not given here.

SMILES	PABP1 MLLE inh	PABP FP inh	eIF4H inh	eIF4E-4G inh	PERK inh
O=C(NN=C1CCN(Cc2ccccc2)CC1)c1ccccc1O	3	-4	-7	-1	0
Brc1ccc(C2Nc3cccc4cccc(c34)N2)o1	36	104*	99*	2	1
CS(=O)(=O)c1ccc2nc(NC3(C(F)(F)F)N=C4SCCN4C3=O)sc2c1 (stereo unspecified)	42*	-4	-12	2	0
O=c1cc(-c2ccccc2)[nH]c2ccccc12	-1	-5	-3	49*[fluorescence artefact?]	0
O=C(O)c1ccc(COc2ccc(/C=N/NC(=O)c3cccs3)cc2)cc1	-111	58*	-1	-14	0
Cc1cc(-c2c(C)[nH]n(-c3ccc(Cl)cc3)c2=O)n(-c2ccccc2)n1	-1	-3	1	-3	1
CCN1CCN(C(=O)CCCn2c(C)c3cnn(-c4ccccc4)c(=O)c3c2C)CC1	2	-17	-11	-4	1
COc1ccccc1-n1cc(-c2ccc([N+](=O)[O-])cc2)[nH]c1=S	39*	-4	-1	0	0
CC(=O)Nc1cccc(NC(=O)CSc2ncc(C(=O)Nc3ccccc3)c(=O)n2C)c1	42*	x	x	x	x
O=C1CSc2ccc(S(=O)(=O)NCc3ccccc3Cl)cc2N1	1	3	-5	x	x
O=C(N/N=C/c1ccc(OC(=O)c2ccco2)cc1)c1ccncc1	-17	16	8	x	x
COC(=O)c1sc2nc(CSc3ccc(Br)cc3)[nH]c(=O)c2c1C	-39	17*	51*	-2	1
CCNC(=S)NNC(=O)C1CCCCC1	-5	1	0	-12	2.9*
CC(=O)Nc1cccc(NC(=O)CSc2ncc(C(=O)Nc3ccc(F)cc3)c(=O)n2C)c1	11	x	x	x	x
CS(=O)(=O)N1CCN(C(=O)C(Sc2ccccc2)c2ccccc2)CC1 (stereo unspecified)	43*	6	-7	-6	0
CCc1c(C)sc(NC(=O)c2cc(C)on2)c1C#N	18	-4	5	-4	0
Cc1c(NC(=S)NC(=O)C(C)(C)C)cccc1[N+](=O)[O-]	34	120*	+	0	0
CCOC(=O)C1CCCN(C(=O)COC(=O)c2cccs2)C1 (stereo unspecified)	-12	x	x	x	x
Cc1[nH]n(-c2ccccc2)c(=O)c1N=Nc1ccc2c(c1)OCO2	-2	-16	-4	-1	0
N#C/C(=C\c1ccc(-c2ccc(C(=O)O)cc2)o1)C(=O)Nc1ccc(F)cc1	-82	70*	87*	x	x
CCC(=O)NNc1ncnc2c1cnn2C	10	-3	4	2	0
O=C(CN1CCN(Cc2ccccc2)CC1)N/N=C\C=C/c1ccco1	-9	2.5*	u	-1	1
O=C(N/N=C/c1ccccc1O)C1(O)c2ccccc2-c2ccccc21	3	119*	+	-2	0
O=C(CC(Sc1ccc(Br)cc1)C(=O)O)c1ccc(F)cc1 (stereo unspecified)	39*	-6	-2	x	x
CS(=O)(=O)N1Cc2ccccc2CC1C(=O)O (stereo unspecified)	12	+	u	0	0
SMILES	PABP1 MLLE inh	PABP FP inh	eIF4H inh	eIF4E-4G inh	PERK inh
CCCN1C(=O)C2(C(C(=O)c3ccc(C)o3)=C(O)C(=O)N2CCCOC)c2ccccc21 (stereo unspecified)	-2	0	2	96*	1
COc1ccc(S(=O)(=O)N[C@@H](CC(C)C)C(=O)O)cc1	-2	0	-5	0	0
COc1cc(OC)c(OC)cc1/C=N/NC(=O)c1cccc(S(=O)(=O)N2CCOCC2)c1	4	-9	-6	3	1
NNc1nc2c(Cl)ccc(Cl)c2s1	9	3.3*	62*	-1	0
CC(=O)N1c2ccc(S(=O)(=O)N3CCC(C(=O)Nc4ccccn4)CC3)cc2CC1C (stereo unspecified)	5	5	-14	x	x
Cc1cccc(NC(=O)CSc2nnc(-c3ccco3)c(-c3ccco3)n2)c1	28	73*	89	11	0
CCCSCC(=O)Nc1ncc2c(n1)-c1ccccc1CC2	7	+	58*	4	1
O=C(NN=C1CCN(Cc2ccccc2)CC1)c1cc2ccccc2cc1O	4	3.6*	97*	9	1
Fc1ccc(-c2nnc3ccc(N4CCCC4)nn23)cc1	-11	-8	-14	1	0
CCCNC(=O)c1ccc2c(=O)c(O)c(-c3ccc(F)cc3)[nH]c2c1	8	23	25	98*	x
N/C(Cc1cccc2ccccc12)=N\OC(=O)c1cccs1	-9	+	84*	1	0
Cn1nccc1-c1coc2c(C(=O)NCC3CCOCC3)cccc12	-6	x	x	x	x
O=C1CCCC(O)=C1C(C#Cc1ccccc1)C1=C(O)CCCC1=O	23	11	0	42*[fluorescence artefact?]	1
Cc1ccc(-n2nc(-c3ccco3)cc2C(=O)O)cc1	14	60*	94*	20	2
CCn1c(C)nnc1SCC(=O)NC1CCCCCC1	7	-1	94	x	x
COc1ccc(-n2c(Cc3cccn3C)nnc2SCC(=O)Nc2cccc(F)c2)cc1	-33	6	1	62*[fluorescence artefact?]	-1
O=C1CCC(C(=O)Nc2cccc(C(F)(F)F)c2)N1 (stereo unspecified)	5	-8	-3	x	0
CCCCCCNC(=O)N[C@@H](C(=O)NCCC[C@H]1CN2C(=NC[C@@H]2Cc2ccccc2)N1CCc1cccc(OC)c1)C(C)C	x	14	-10	41*	x
N#C/C(=C\c1ccc(-c2ccccc2[N+](=O)[O-])o1)C(=O)N1CCOCC1	7	0	61*	-4	1
CSCCC(NC(=O)c1ccco1)C(=O)OCC(=O)Nc1sccc1C#N (stereo unspecified)	x	28	22	-1	1
Cc1nnc(SCC(=O)N2CCCc3ccccc32)[nH]c1=O	29	-2	-9	-12	1
CC(Cc1ccccc1)NC(=O)CC(c1ccccc1)c1ccccc1O (stereo unspecified)	0	5	-4	x	x
Cc1ccc(NC(=O)c2cc3ccccc3oc2=O)cc1S(=O)(=O)N(C)C	5	64*	0	0	0
